CYP2C9 activ: increases human cytochrome P450 2C9 activity. P11712. recombinant CYP2C9, luciferin-H conversion, luminescence; hits give high values; factor 1 = untreated enzyme, 0 = blocked. activation factor at 5 µM. 96,000 tested, 1.4% active. AID 1024;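 active = activation factor of 2 or more for CYP2C9 at a 5 µM dose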;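 note: 0 = sulfaphenazole-blocked wells and 1 = vehicle-only wells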
Target sequence (P11712 whole entry, looked up): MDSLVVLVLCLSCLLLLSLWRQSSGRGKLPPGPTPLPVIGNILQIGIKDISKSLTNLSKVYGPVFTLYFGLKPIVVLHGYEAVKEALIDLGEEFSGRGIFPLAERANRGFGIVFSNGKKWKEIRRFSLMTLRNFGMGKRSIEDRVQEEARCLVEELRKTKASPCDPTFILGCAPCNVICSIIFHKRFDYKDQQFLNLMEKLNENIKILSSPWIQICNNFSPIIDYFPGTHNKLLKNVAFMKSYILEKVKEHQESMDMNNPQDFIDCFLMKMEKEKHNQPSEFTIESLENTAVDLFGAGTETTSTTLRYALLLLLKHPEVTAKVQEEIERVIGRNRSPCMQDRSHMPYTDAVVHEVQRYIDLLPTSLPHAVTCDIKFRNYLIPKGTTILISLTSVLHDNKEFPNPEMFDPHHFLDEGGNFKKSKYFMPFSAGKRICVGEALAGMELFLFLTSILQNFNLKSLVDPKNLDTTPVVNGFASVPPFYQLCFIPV
CYP2C19 inhib: human CYP2C19 inhibition. P33261. CYP2C19 Supersomes, luciferin-H EGE luminescence, 30 min. inhibition, % at 5 µM. 96,000 tested, 21% active. AID 778;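 active = CYP2C19 inhibition above a set limit at 5 µM in the primary screen, cut at about 50% in these data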;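 note: plate controls were negative control wells for no effect and 2.5 mM tranylcypromine positive control for full effect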
CYP2C9 inhib: inhibitors of human CYP2C9; inhibition, % at 5 µM; 96,000 tested, 20% active; AID 777; P11712; CYP2C9 Supersomes, luciferin-H conversion, luminescence;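 active = blocking of liver enzyme CYP2C9 beyond about 50% at 5 µM, limit read from the data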
Measles CPE: protection of cells from measles virus; protection (pct of control), % at 4 µM; 140,000 tested, 1.5% active; Measles virus-infected cells, CPE protection, absorbance; in the data active = protection mostly above about 24%, no sharp cut-off; inactive = mostly below about 26%
CYP2C19 act: cytochrome P450 2C19 (human) activation. AID 1025. activation factor at 5 µM. recombinant CYP2C19, luciferin-H EGE luminescence; hits give high values; 0 = fully inhibited enzyme, 1 = untreated enzyme. 96,000 tested, under 10 active. P33261;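 active = activation factor of at least 2 at 5 µM in the primary screen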;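 note: 0 = wells with 2.5 mM tranylcypromine and 1 = vehicle-only wells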
* hit, by the source's call; · = not tested or not shown. Only some compounds are listed: those with a hit (about 22% of all), similar ones and a draw of the others.

SMILES | CYP2C9 activ | CYP2C19 inhib | CYP2C9 inhib | Measles CPE | CYP2C19 act
Cc1c(NC(=O)c2c(N)n(-c3ccccc3)c3nc4ccccc4nc23)c(=O)n(-c2ccccc2)n1C | · | · | · | 59.2* | ·
CC1(C)OC(=O)C2(Cc3ccccc3N3CCCCC32)C(=O)O1 (configuration not stated) | 0.9 | 60.7* | 12.7 | 3.1 | 0.4
O=C(CCNS(=O)(=O)c1ccc2c(c1)CCC(=O)N2)NCc1ccc2c(c1)OCO2 | 0.6 | 0.3 | 41.3 | 5.7 | 1
CCCCSc1nnc(-c2ccc(C)cc2)n1C | 1.1 | 29.4 | -10.0 | 6.7 | 0.7
Nc1c(S(=O)(=O)c2cccs2)c2nc3ccccc3nc2n1CC1CCCO1 (configuration not stated) | 1 | -22.5 | 4.3 | 5.3 | 1.2
COCCOC(=O)c1[nH]c2c(c1C)C(=O)CC(c1ccccc1)C2 (configuration not stated) | · | · | · | 4.6 | ·
COC(=O)c1ccc(NC(=O)CN2CCN(c3ccccc3C)CC2)cc1 | · | · | · | 2.0 | ·
O=C(COc1ccc(S(=O)(=O)NC2CCCCC2)cc1Cl)NCC1CCCO1 (configuration not stated) | 0.1 | 57.9* | 89.9* | 6.2 | 0.4
CCOc1ccc(C(=O)NCC(=O)OCC(=O)N2CCC(C)CC2)cc1 | 0.9 | 12.1 | 13.4 | 3.7 | 0.9
COc1ccc(/C=C/C(=O)c2ccc(Cl)s2)cc1O | 0.4 | 53.9* | 58.7* | 11.9 | 0.5
CCOC(=O)c1cccc(NC(=O)COc2ccc([N+](=O)[O-])cc2)c1 | 0.2 | 56.6* | 77.2* | 5.4 | 0.4
O=C(Cn1nnc(-c2ccccc2)n1)NCc1ccco1 | 1.1 | 60.6* | -12.0 | 5.1 | 0.4
O=S(=O)(c1cc(C(F)(F)F)ccc1Cl)N1CCCCCC1 | 1.9 | 21.0 | -86.9 | 2.5 | 0.8
COc1cc(OC)c(-c2nn3c(-c4cccnc4)nnc3s2)cc1OC | 0.7 | 13.7 | 26.3 | · | 0.9
CCOc1ccc2nc(NC(=O)C(NS(=O)(=O)c3cccs3)C(C)C)sc2c1 (configuration not stated) | 1 | 0.0 | 3.2 | 4.6 | 1
CCCCCCOC(=O)C(C#N)c1nc2ccccc2nc1N1CCN(C)CC1 (configuration not stated) | 1 | 30.4 | 0.4 | 10.7 | 0.7
CC(CN1CCOCC1)(NS(=O)(=O)c1ccccc1)c1ccccc1 (configuration not stated) | 0.4 | 92.0* | 59.8* | 6.0 | 0.1
CC(=O)N1CCCc2cc(S(=O)(=O)Nc3ccc(C)cc3C)ccc21 | · | · | · | 4.7 | ·
COc1cccc(-n2nnc3c(=O)n(Cc4ccccc4F)cnc32)c1 | 1.5 | 17.1 | -48.0 | 32.8 | 0.8
CCC(Sc1nc(C)cc(=O)[nH]1)C(=O)Nc1sc2c(c1C#N)CCCC2 (configuration not stated) | 0.7 | -0.6 | 32.8 | 6.4 | 1
COc1ccc(Cn2nnnc2C(C(C)C)N2CCN(c3ccccc3OC)CC2)cc1 (configuration not stated) | 0 | 92.2* | 97.3* | 6.4 | 0.1
CCOC(=O)Nc1nnc(-c2ccccc2OC)s1 | · | · | · | 13.1 | ·
COCCn1nnnc1C(c1ccc2ncccc2c1)N1CCc2ccccc21 (configuration not stated) | 0.2 | 93.5* | 80.4* | · | 0.1
CCCCCC(=O)N1CCN(CCN=CC2=C(O)CC(c3ccc(OC)cc3)CC2=O)CC1 (configuration not stated) | 0.8 | 9.5 | 21.5 | 10.2 | 0.9
Cc1cc(OCc2cn3cccnc3n2)ccc1Cl | · | · | · | 4.8 | ·
SMILES | CYP2C9 activ | CYP2C19 inhib | CYP2C9 inhib | Measles CPE | CYP2C19 act
O=C(CN1CCN(C(=O)c2ccco2)CC1)Nc1c2c(nc3c1CCC3)CCCC2 | 1 | -0.4 | 4.7 | 12.1 | 1
O=C(CSc1nnnn1C1CCCC1)NCc1ccccc1 | 0.8 | 48.2 | 16.3 | 1.3 | 0.5
COc1cc(N(C(=O)Cc2cccs2)C(C(=O)NC2CCCCC2)c2cccc(OC)c2OC)ccc1-n1cnnn1 (configuration not stated) | · | · | · | 34.6 | ·
CCN(CC)c1ccc(NC(=O)c2ccc(Br)o2)c(C)c1 | 2.4* | 29.1 | -140.3 | 3.0 | 0.7
Cc1cc(OCC(=O)N2CCCC2)ccc1Cl | 0.8 | 84.8* | 20.4 | 20.5 | 0.2
O=C(CN1C(=O)c2ccccc2C1=O)Nc1ccc2c(c1)OCO2 | 0.7 | 5.4 | 28.0 | 4.1 | 0.9
O=S(=O)(Nc1cccnc1)c1cccc(Cl)c1 | 0.8 | 23.4 | 15.2 | 3.8 | 0.8
COCCn1c(SCC(=O)c2ccccc2)nc2c(c1=O)SC(C)C2 (configuration not stated) | 0 | 91.0* | 95.7* | 9.0 | 0.1
CC(C)(C)NC(=O)Cn1c(=O)oc2cc(S(=O)(=O)N3CCc4ccccc43)ccc21 | 0.5 | 8.1 | 47.3 | 7.6 | 0.9
CC(C)(C)C(=O)OCCNc1nc(-c2ccccc2)nc2ccccc12 | · | · | · | 21.6 | ·
COC(=O)c1sc2ccccc2c1-n1cccc1C(=O)C(=O)Nc1ccc(F)cc1 | 0 | 32.9 | 99.6* | 4.4 | 0.7
COc1ccc(CNC(=O)C2CCCN(S(=O)(=O)c3cc(C)ccc3OC)C2)cc1 (configuration not stated) | 0.6 | 46.3 | 43.6 | 11.5 | 0.5
CCC(=O)c1cc2c(cc1NC(=O)C(C)C)OCCO2 | 0.8 | 11.9 | 23.9 | 2.5 | 0.9
COc1ccc(NC(=O)CCCn2c(=O)[nH]c3ccccc3c2=O)cc1 | 0.1 | 52.7* | 88.7* | 17.0 | 0.5
COC(=O)c1c(-c2cccc3ccccc23)csc1NC(=O)Cc1ccc(OC)c(OC)c1 | 0.1 | 62.2* | 87.3* | 7.7 | 0.4
COCc1cc(C)nc2sc(C(=O)N3CCN(c4ccccc4)CC3)c(N)c12 | 0.2 | 80.1* | 78.4* | 14.1 | 0.2
Cc1nn(CC(=O)NCc2ccccc2)c(=O)c2ccccc12 | 2.7* | 26.9 | -168.9 | 8.7 | 0.7
CNC(=O)c1ccc(-c2sc3nc(N4CCOCC4)c4c(c3c2N)CC(C)(C)OC4)o1 | 0.5 | 5.4 | 51.5* | 14.1 | 0.9
CCC(=O)N1CCN(c2ccc(Cl)cc2NC(=O)c2ccc(N3CCCC3)c([N+](=O)[O-])c2)CC1 | 0.6 | 41.5 | 36.0 | 0.6 | 0.6
N#CCCN(C(=O)Nc1ccc(Cl)c(Cl)c1)c1ccccc1 | · | · | · | 5.3 | ·
CC(=O)Oc1c(Cl)cc(Cl)cc1/C=C/c1ccc2ccccc2n1 | 1 | 6.7 | 3.0 | 8.7 | 0.9
Cc1ccc(N2CCN(C(=O)c3ccccc3F)CC2)c(C)c1 | 0.1 | 100.4* | 89.0* | 7.5 | 0
Cc1ccc(C(=O)NCC(=O)OCC(=O)Nc2ncc(C(F)(F)F)cc2Cl)cc1 | · | · | · | 5.2 | ·
COc1c(F)c(F)c(C(=O)Nc2ccc(N3CCN(Cc4ccccc4)CC3)cc2)c(F)c1F | 0.4 | -22.2 | 57.4* | 5.5 | 1.2
O=C(NCCCO)c1ccc2[nH]c3c(c2c1)CCCC3 | 1 | 40.4 | 2.5 | 1.3 | 0.6
COc1ccccc1N1C(=O)C2C(c3ccccc3F)NN(C(=O)c3ccc(C)cc3)C2C1=O (configuration not stated) | · | · | · | 50.6* | ·

Bioassay records (PubChem)
